Inconclusive results are not listed. A call without a number means that no potency is given here. Active and inactive are the calls of the source. Calls come from the whole dose curve; as a rule, active = well fitted inhibition curve with a large enough effect; inconclusive = small, poorly fitted or top-dose-only effect; inactive = flat fitted curve, though single readings scatter.
Experiments:
[1] = qHTS profiling for inhibitors of Plasmodium falciparum proliferation (AID 504749); for all read-outs here: nearly all actives have a fitted effect of over 60% in size; details: P. falciparum in erythrocytes, SYBR Green DNA, 72 h; for activity, negative = inhibition: at 28.7 µM (top of the series)
Outline: (§1)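 Parasite proliferation within erythrocytes, 72 h exposure. Endpoint: SYBR Green I fluorescence after overnight lysis at room temperature. Controls: 0.29 uM artemisinin, DMSO.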

3D7 = test: as above; details: P. falciparum in erythrocytes, SYBR Green DNA, 72 h; series mostly up to 28.7 µM
Outline: as §1

7G8 = test: as above; details: P. falciparum in erythrocytes, SYBR Green DNA, 72 h; series mostly up to 28.7 µM
Outline: as §1

AA1029 = test: as above; details: P. falciparum in erythrocytes, SYBR Green DNA, 72 h; series mostly up to 28.7 µM
Outline: as §1

ATS189 = test: as above; details: P. falciparum in erythrocytes, SYBR Green DNA, 72 h; series mostly up to 28.7 µM
Outline: as §1

ATS95 = test: as above; details: P. falciparum in erythrocytes, SYBR Green DNA, 72 h; series mostly up to 28.7 µM
Outline: as §1

C2A = test: as above; details: P. falciparum in erythrocytes, SYBR Green DNA, 72 h; series mostly up to 28.7 µM
Outline: as §1

CP185 = test: as above; details: P. falciparum in erythrocytes, SYBR Green DNA, 72 h; series mostly up to 28.7 µM
Outline: as §1

CP191 = test: as above; details: P. falciparum in erythrocytes, SYBR Green DNA, 72 h; series mostly up to 28.7 µM
Outline: as §1

CP192 = test: as above; details: P. falciparum in erythrocytes, SYBR Green DNA, 72 h; series mostly up to 28.7 µM
Outline: as §1

CP194 = test: as above; details: P. falciparum in erythrocytes, SYBR Green DNA, 72 h; series mostly up to 28.7 µM
Outline: as §1

AS120 = test: as above; details: P. falciparum in erythrocytes, SYBR Green DNA, 72 h; series mostly up to 28.7 µM
Outline: as §1
Potency is the fitted concentration of half-maximal effect.

Q: Which activity, negative = inhibition ([1]; parasite line B) does the source give for `CC(=O)Nc1c(I)c(C(=O)O)c(I)c(N(C)C(C)=O)c1I` here?
A: The activity, negative = inhibition was -11.8% (inactive).

Q: What about the Potency (3D7) of the same compound?
A: The Potency was “inactive”.

Q: And the Potency (7G8)?
A: The Potency was “inactive”.

Q: What about the Potency (AA1029) of the same compound?
A: The Potency was “inactive”.

Q: And the Potency (ATS189)?
A: The Potency was “inactive”.

Q: And the Potency (ATS95)?
A: The Potency was “inactive”.

Q: What about the Potency (C2A) of the same compound?
A: Its Potency is “inactive”.

Q: What about the Potency (CP185) of the same compound?
A: Its Potency is “inactive”.

Q: And the Potency (CP191)?
A: The Potency was “inactive”.

Q: What about the Potency (CP192) of the same compound?
A: The Potency was “inactive”.

Q: What about the Potency (CP194) of the same compound?
A: The Potency was “inactive”.

Q: For `C#C[C@]1(O)CC[C@@H]2[C@H]3CCC4=CC(=O)CC[C@H]4[C@H]3C(=C)C[C@@]21CC`, which Potency (AA1029) is on record?
A: Its Potency is “inactive”.

Q: What about the Potency (AS120) of the same compound?
A: The Potency was “inactive”.

Q: And the Potency (ATS189)?
A: The Potency was “inactive”.

Q: What about the Potency (ATS95) of the same compound?
A: Its Potency is “inactive”.

Q: What about the Potency (C2A) of the same compound?
A: Its Potency is “inactive”.

Q: What about the Potency (CP185) of the same compound?
A: The Potency was “inactive”.

Q: And the Potency (CP192)?
A: Its Potency is 0.379 µM (active).

Q: And the Potency (CP194)?
A: Its Potency is 0.536 µM (active).

Q: For `Cn1c(O)c(N=NC(N)=S)c2ccccc21`, which Potency (7G8) is on record?
A: Its Potency is 12.6 µM (active).

Q: What about the Potency (CP192) of the same compound?
A: The Potency was “inactive”.

Q: Which Potency ([1]; parasite line A) does the source give for `O=C(c1cc2ccccc2o1)N1CCN(Cc2ccccc2)CC1` here?
A: The Potency was 7.94 µM (active).

Q: What about the Potency (7G8) of the same compound?
A: The Potency was 7.94 µM (active).

Q: And the Potency (AS120)?
A: Its Potency is 8.91 µM (active).

Q: And the Potency (C2A)?
A: Its Potency is “inactive”.

Q: And the Potency (CP192)?
A: Its Potency is “inactive”.

Q: For `CCCCCc1ccc(C)cc1O`, which activity, negative = inhibition ([1]; parasite line A) is on record?
A: The activity, negative = inhibition was -9.62% (inactive).

Q: What about the Potency (3D7) of the same compound?
A: The Potency was “inactive”.

Q: What about the Potency (7G8) of the same compound?
A: The Potency was 12.6 µM (active).

Q: And the Potency (AA1029)?
A: The Potency was “inactive”.

Q: And the Potency (AS120)?
A: Its Potency is “inactive”.

Q: What about the Potency (ATS189) of the same compound?
A: Its Potency is “inactive”.

Q: What about the Potency (ATS95) of the same compound?
A: The Potency was “inactive”.

Q: And the Potency (C2A)?
A: Its Potency is “inactive”.

Q: And the Potency (CP185)?
A: The Potency was “inactive”.

Q: What about the Potency (CP191) of the same compound?
A: Its Potency is “inactive”.

Q: What about the Potency (CP192) of the same compound?
A: Its Potency is “inactive”.

Q: What about the Potency (CP194) of the same compound?
A: The Potency was “inactive”.

Q: Which activity, negative = inhibition ([1]; parasite line A) does the source give for `O=C(OCc1ccccc1)c1cccnc1` here?
A: The activity, negative = inhibition was -26.7% (inactive).

Q: What about the Potency (3D7) of the same compound?
A: Its Potency is “inactive”.

Q: And the Potency (7G8)?
A: The Potency was “inactive”.

Q: What about the Potency (AA1029) of the same compound?
A: Its Potency is “inactive”.

Q: What about the Potency (AS120) of the same compound?
A: Its Potency is “inactive”.

Q: What about the Potency (ATS189) of the same compound?
A: The Potency was “inactive”.

Q: What about the Potency (ATS95) of the same compound?
A: Its Potency is “inactive”.

Q: What about the Potency (C2A) of the same compound?
A: The Potency was “inactive”.

Q: And the Potency (CP185)?
A: The Potency was “inactive”.

Q: What about the Potency (CP192) of the same compound?
A: Its Potency is “inactive”.

Q: With `CCCCCCCCCCCCCCCCOCCOCCOCCOCCOCCOCCOCCOCCOCCOCCOCCOCCOCCOCCOCCOCCOCCOCCOCCOCCO` as the compound, how does the Potency ([1]; parasite line A) read?
A: The Potency was 15.8 µM (active).

Q: And the Potency (7G8)?
A: Its Potency is 5.62 µM (active).

Q: And the Potency (AS120)?
A: Its Potency is 14.1 µM (active).

Q: And the Potency (ATS95)?
A: The Potency was 11.2 µM (active).

Q: With `CC[C@H]1OC(=O)[C@H](C)[C@@H](O[C@H]2C[C@@](C)(OC)[C@@H](O)[C@H](C)O2)C(C)[C@@H](O[C@@H]2O[C@H](C)C[C@H](N(C)C)[C@@H]2O)[C@](C)(OC)C[C@@H](C)C(=O)[C@H](C)[C@@H](O)[C@]1(C)O` (stereo partly drawn) as the compound, how does the Potency (7G8) read?
A: Its Potency is “inactive”.

Q: And the Potency (AA1029)?
A: Its Potency is “inactive”.

Q: And the Potency (ATS189)?
A: Its Potency is “inactive”.

Q: What about the Potency (ATS95) of the same compound?
A: The Potency was “inactive”.

Q: And the Potency (C2A)?
A: The Potency was “inactive”.

Q: What about the Potency (CP185) of the same compound?
A: Its Potency is “inactive”.

Q: And the Potency (CP192)?
A: Its Potency is “inactive”.

Q: Which Potency (3D7) does the source give for `CN(C)CCC=C1c2ccccc2C(C)(C)c2ccccc21` here?
A: Its Potency is “inactive”.

Q: And the Potency (7G8)?
A: The Potency was 7.94 µM (active).

Q: And the Potency (ATS189)?
A: The Potency was “inactive”.

Q: And the Potency (CP192)?
A: The Potency was “inactive”.

Reference: PubChem BioAssay (NCATS)
